Bioassay records as filed in PubChem.
FLuc inh: Firefly luciferase inhibition profiling of diverse chemical library using quantitative high-throughput screening. Luciferin 4-monooxygenase (Photinus pyralis), P08659. purified P. pyralis luciferase, luminescence, biochemical. Potency, µM (top dose mostly 115 µM), actives largely listed as inhibitors. hit rate 2.5% among 76,000. AID 1347043, 2019; note: % is set by controls: 0 for no effect and ±100 for the full control effect; nearly all actives have a fitted effect of over 65% in size
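FLuc 10nM, D-luciferin 10uM, ATP 10uM, Mg acetate 10mM, Tris acetate pH 7.5, Tween/BSA; cpd qHTS; enzyme added last; CCD luminescence.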
HEK293 tox: Cytotoxic Profiling in HEK 293 Cell Line of Diverse Libraries Using Quantitative High-Throughput Screening | HEK 293 viability, ATP luminescence (CellTiter-Glo), 48-72 h | Potency, µM (series often up to 115 µM), without a hit: at the top dose activity change, negative = cytotoxicity, actives largely listed as inhibitors | hit rate 6.6% among 94,000 | AID 1345083, 2018; note: % is set by controls: 0 for no effect and ±100 for the full control effect; nearly all actives have a fitted effect of over 60% in size
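Read-out: CellTiter-Glo ATP luminescence. Cells: HEK 293, 250 cells/well. Exposure: 48 or 72 hr, 37 degree Celsius.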
GPT2 inhibitor: Primary qHTS assay for inhibitors of Glutamate pyruvate transaminase 2 (GPT2); Alanine aminotransferase 2 (Homo sapiens), Q8TD30; Potency, µM (top dose mostly 57.7 µM), inactives show at the top dose activity change, negative = inhibition, actives largely listed as inhibitors; Recombinant GPT2, coupled pyruvate oxidase/HRP Amplex Red fluorescence; AID 1671188, 2021; hit rate 0.25% among 100,000; note: % is set by controls: 0 for no effect and ±100 for the full control effect; nearly all actives have a fitted effect of over 60% in size
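Inhibition is scored from Amplex Red fluorescence generated when pyruvate oxidase and HRP act on pyruvate released by GPT2. Reactions contain 10ng/uL enzyme, 250uM a-KG and 2mM L-alanine and run 30 min at room temperature.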
hNpr1 antagonist: Natriuretic polypeptide receptor (hNpr1) antagonism - Primary qHTS. AID 1347048, 2019. Atrial natriuretic peptide receptor 1 (Homo sapiens), P16066. Potency, µM (titrated, usually from 46.3 µM), without a hit: at the highest dose activity change, negative = inhibition, hits mostly inhibitors. HEK293 hNpr1 GloSensor cGMP, ANP-stimulated luminescence. hit rate 1.6% among 76,000; calls by dose curve; note: % is set by controls: 0 for no effect and ±100 for the full control effect; nearly all actives have a fitted effect of over 60% in size
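Compound pre-incubated 30 min at room temperature on GloSensor-loaded HEK293 cells stably carrying hNpr1 and the pGS-40F cGMP biosensor. Stimulation uses hNppA at 0.1 nM final; luminescence is taken at baseline and 20 min post-agonist.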
3T3 cytotox: Cytotoxic Profiling in NIH 3T3 Cell Line of Diverse Libraries Using Quantitative High-Throughput Screening; NIH 3T3 viability, CellTiter-Glo ATP luminescence, 48-72 h; Potency, µM (series often up to 96.7 µM), for inactives: at the highest dose activity change, negative = cytotoxicity, most hits filed as inhibitors; hit rate 4.3% among 94,000; AID 1345082, 2018; note: % is set by controls: 0 for no effect and ±100 for the full control effect; nearly all actives have a fitted effect of over 55% in size
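NIH 3T3 cells at 400 cells/well received 23 nL of compound by pintool and were incubated 48 or 72 h at 37 °C. Viability was read as ATP-coupled CellTiter-Glo luminescence.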
Npr1 antag conf: Natriuretic polypeptide receptor (hNpr1) antagonism - Confirmation. Potency, µM (series often up to 57.6 µM), without a hit: at the top dose activity change, negative = inhibition, hits mostly inhibitors. shares compounds with hNpr1 antagonist. hit rate 76% among 1,400. HEK293 hNpr1 cGMP GloSensor luminescence, ANP-stimulated; calls by dose curve; note: nearly all actives have a fitted effect of over 70% in size
NPR2 antag: Natriuretic polypeptide receptor (hNpr2) antagonism - Subtype selectivity assay; AID 1347046, 2019; hit rate 67% among 1,400; shares compounds with hNpr1 antagonist; Potency, µM (series often up to 57.6 µM), for the others: at the highest dose activity change, negative = inhibition, usual class: inhibitors; HEK293 hNpr2 GloSensor cGMP luminescence, CNP-stimulated; calls by dose curve; note: nearly all actives have a fitted effect of over 70% in size
FLuc inh counter: Natriuretic polypeptide receptor (hNpr1) antagonism - Confirmation firefly luciferase (FLuc) inhibition counterscreen | shares compounds with hNpr1 antagonist | AID 1347047, 2019 | hit rate 0.7% among 1,400 | purified FLuc enzyme, luminescence, Km substrate | Potency, µM (highest dose often 57.6 µM), without a hit: at the top dose activity change, negative = inhibition, most hits filed as inhibitors; note: 0% is about no effect
GloSensor cGMP: Natriuretic polypeptide receptor (hNpr1) antagonism - Counterscreen GloSensor control cell line; HEK293 GloSensor cGMP, SNP-stimulated, luminescence; Potency, µM (series often up to 57.6 µM), for the others: top-dose activity change, negative = inhibition, most hits filed as inhibitors; shares compounds with hNpr1 antagonist; hit rate 69% among 1,400; calls by dose curve; note: % is set by controls: 0 for no effect and ±100 for the full control effect; nearly all actives have a fitted effect of over 70% in size
An asterisk follows results filed as active; i = inactive; u = inconclusive; x = not tested or not shown; [ ] = another dose, or the depositor's remark. The list is not random: actives were taken first. Their share in the collection is about 10%. Unless noted, calls come from the whole dose curve; as a rule, active = well fitted curve in the direction sought with a large enough effect; inconclusive = small, poorly fitted or top-dose-only effect, or another doubt; inactive = no such curve, though single readings can be large; an effect the other way counts as inactive or inconclusive. Potency is the fitted concentration of half-maximal effect.

SMILES	FLuc inh	HEK293 tox	GPT2 inhibitor	hNpr1 antagonist	3T3 cytotox	Npr1 antag conf	NPR2 antag	FLuc inh counter	GloSensor cGMP
COCCO[C@H]1C(=O)N(C2CCN(C(=O)c3cnc(C)cn3)CC2)[C@H]1c1ccncc1	i	2%	i	5%	0%	x	x	x	x
Cc1cccc(NC(=O)CN2C(=O)NC3(CCC(C(C)(C)C)CC3)C2=O)c1C (stereo not given)	i	u	-6%	1%	u	x	x	x	x
CS(=O)(=O)N1CCc2ccc(C(=O)Nc3ccc(Oc4ccccc4)cc3)cc21	i	u	-4%	1.6µM*	-21%	2.7µM*	3.4µM*	-1%	2.4µM*
CCCN(CC1CCOC1)S(=O)(=O)c1cccc(Br)c1 (stereo not given)	i	u	-6%	1%	0%	x	x	x	x
O=C(NCC12CCCC=C1N(CC1CC1)C(=O)CC2)c1ccccc1 (stereo not given)	x	u	-7%	x	-20%	x	x	x	x
Cc1ccc(CN2CC(Oc3ccc(-c4noc(-c5cccnc5)n4)cc3)C2)o1	i	u	i	13µM*	u	19µM*	24µM*	u	22µM*
Cc1noc([C@@H]2CC(F)(F)CN2C(=O)c2cc(C3CC3)[nH]n2)n1	i	-4%	i	5%	-3%	x	x	x	x
O=C1COc2ccc(N3CCCC3)nc2CN1Cc1ccc(C(F)(F)F)cc1	i	79µM*	i	u	u	40µM*	u	0%[86.2 µM]	u
Cc1ccsc1C(=O)N1CCC2(CC1)N=C(c1cccc(Br)c1)NO2	i	u	-1%	13µM*	u	27µM*	u	3%	27µM*
COCCN1C(=O)c2cccn2CC1CNC(=O)Nc1ccc2c(c1)OCCO2 (stereo not given)	i	-6%	i	-10%	-1%	x	x	x	x
O=C(c1ccncc1)N1C2CCC1CN(c1ccc(C(F)(F)F)cc1)C2	x	u	i	x	u	24µM*	22µM*	1%	22µM*
COc1ccc(CNC(=O)c2cc3c(s2)CCN(C(=O)c2ccccc2)C3)cc1OC	i	u	-3%	2.5µM*	u	3.4µM*	4.8µM*	2%	3.1µM*
COc1ccc(NC(=O)N[C@H]2CO[C@H]3[C@@H]2OC[C@H]3OC(=O)Nc2ccc(Oc3ccccc3)cc2)cc1	i	18µM*	3%	13µM*	u	14µM*	17µM*	-10%	12µM*
CN(C)c1ccc(CN2CCn3c(nn(-c4ccc(Cl)cc4)c3=O)C2)cc1	x	u	i	x	-24%	x	x	x	x
Cn1ccc2c(C(=O)NCc3cnccn3)nc(-c3cccc(N4CCOCC4)c3)cc21	i	-21%[172 µM]	2%[88.5 µM]	5%[70.6 µM]	u	x	x	x	x
Cn1ccnc1CN1CCOc2cc([S+](=O)([O-])Nc3nncs3)ccc2C1	i	5%[172 µM]	-9%[88.5 µM]	5%[70.6 µM]	u	x	x	x	x
O=C(NC1CC1)c1cc(-c2ccccc2F)cc2c1OCCN2Cc1cccnc1	i	100µM*	-4%[88.5 µM]	-29%[70.6 µM]	89µM*	u	u	2%[86.2 µM]	8%[86.2 µM]
O=C(NC1CCCCCCC1)c1nnn2c1COC(c1ccc(F)cc1)C2 (stereo not given)	i	u	i	u	u	u	u	-1%	u
O=C(CCC1CCCN(S(=O)(=O)c2ccccc2)C1)N1CCN(c2ccccn2)CC1 (stereo not given)	i	45µM*	i	u	u	u	u	3%	u
O=c1ccc(N2CCC(NS(=O)(=O)c3ccccc3Cl)CC2)nn1CC1CC1	i	-39%	5%	13µM*	u	27µM*	22µM*	-1%	24µM*
CCN(C(=O)c1cccc(F)c1F)[C@@H]1CCN(c2ncccc2C#N)C[C@H]1O	i	-25%	u	-5%	-23%	x	x	x	x
Cc1ccn2c(C(=O)N3CCCC(c4[nH]ncc4-c4ccccc4)C3)nnc2n1 (stereo not given)	i	u	2%	-13%	-25%	x	x	x	x
CN1C[C@@H](NC(=O)CC(C)(C)C)C[C@H]1c1nc(-c2ccc3c(c2)OCO3)no1	i	u	-8%[88.5 µM]	25µM*	u	u	u	-3%[86.2 µM]	40µM*
COc1cc(O)cc(C)c1C(=O)O[C@H]1[C@@H](OC(C)=O)[C@H](n2ccc(=O)[nH]c2=O)O[C@@H]1CO	x	x	i	x	x	x	x	x	x
O=C(CCn1cc(Cl)cn1)N1CCOC(c2ccc(Cl)cc2)C1 (stereo not given)	i	79µM*	-26%	u	-6%	u	u	4%	0%
O=C(Nc1cccc(F)c1)C1CCN(c2cc(C(F)(F)F)ncn2)CC1	i	u	u	11µM*	u	22µM*	u	0%	19µM*
CCc1ccc(CNC(=O)c2cc3n(n2)CC(c2ccc4c(c2)OCO4)OC3)cc1 (stereo not given)	i	u	u	-28%	u	u	-20%	-7%	u
COc1ccc(C(=O)N2CCCN(c3cc(-c4ccc(Br)cc4)[nH]n3)CC2)cc1F	i	40µM*	u	11µM*	22µM*	22µM*	19µM*	-3%	15µM*
Cc1ccc(C2Cn3nnc(C(=O)N4CCN(C(=O)c5cccc(C)c5)CC4)c3CO2)cc1 (stereo not given)	i	45µM*	i	11µM*	u	22µM*	22µM*	-1%	19µM*
